The source of these data is PubChem BioAssay (NCATS).

The target in test [1] is Estrogen receptor (Homo sapiens) (UniProt P03372). Put plainly: qHTS assay for small molecule antagonists of estrogen receptor alpha signaling (AID 588513; active = well fitted curve in the direction sought with a large enough effect in the signal ratio, with a control signal flat, not every such curve was filed as active; the % refers to the signal ratio; note: % is set by controls: 0 for no effect and ±100 for the full control effect). Particulars: ER-alpha-UAS-bla HEK293, beta-lactamase ratio, antagonist mode; series mostly up to 76.9 µM. In short, it runs like this:
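Antagonist mode: inhibition of 0.5 nM 17-beta-estradiol-driven beta-lactamase reporter in HEK 293 ER-alpha-UAS-bla cells, 18 h at 37C, CCF4 readout after 2 h at RT. Normalised to estradiol and DMSO; titration fitted to Hill.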
Background: In qHTS, concentration-response curves come from the screen itself.

Test [2] shares this target. Nature of the test: qHTS assay for small molecule agonists of estrogen receptor alpha signaling (AID 588514).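 Note: 0% = vehicle only and 100% = reference agonist; nearly all actives have a fitted effect of over 70% in size.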 The note with it: ER-alpha-UAS-bla HEK293, beta-lactamase ratio, 18 h; series mostly up to 76.8 µM. The method in brief: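 ER-alpha-UAS-bla GripTite HEK293 cells, 5000/well in 2% charcoal/dextran-stripped FBS medium, treated with compound titrations 18 h at 37 C. CCF4 beta-lactamase read by fluorescence after 2 h RT; normalised to 20 nM 17-beta-estradiol (100%) and DMSO (0%), Hill fit for EC50 and efficacy.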

Test [3] is described as follows: qHTS assay for small molecule antagonists of peroxisome proliferator-activated receptor delta signaling (AID 588535).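 Note: cells co-treated with a PPAR-delta agonist as stimulator during compound exposure.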 Particulars: HEK293T PPARd-UAS-bla, beta-lactamase FRET ratio, 18 h; 460 nm channel. The method in brief:
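Reporter: UAS-bla under PPAR-delta response element, HEK293T host. Medium: 2% charcoal/dextran FBS. Dosing: titration, 18 hrs, 37 C. Detection: CCF4, 2 hrs RT, 405 ex/460 and 530 em.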

Test [4] concerns the target Peroxisome proliferator-activated receptor gamma (Homo sapiens) (UniProt P37231). Nature of the test: qHTS assay for small molecule agonists of peroxisome proliferator-activated receptor gamma signaling (AID 588536; active = well fitted curve in the direction sought with a large enough effect in the signal ratio, with a control signal flat, not every such curve was filed as active; the % refers to the signal ratio;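 note: 0% = DMSO basal wells and 100% = rosiglitazone at 2 µM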). The note with it: HEK293 PPARg-UAS-bla, beta-lactamase ratio, 16 h, percent of rosiglitazone response, DMSO as zero; series mostly up to 76.7 µM. In short, it runs like this:
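HEK293 UAS-bla reporter line, 1% charcoal/dextran FBS; titration, 16 h, 37 C; CCF4 loading 2 h RT; fluorescence 460/530 nm. Normalized to rosiglitazone 2 uM = 100%, DMSO = 0%.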

Test [5] has the same target. Put plainly: qHTS assay for small molecule antagonists of peroxisome proliferator-activated receptor gamma signaling (AID 588537; active = well fitted inhibition curve with a large enough effect in the signal ratio, with a control signal flat, not every such curve was filed as active; the % refers to the signal ratio;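 note: reporter cells co-stimulated with 50 nM rosiglitazone agonist during compound treatment; % of control where 0% means no effect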). The note with it: HEK293 PPARg-UAS-bla, beta-lactamase ratio, antagonist mode; series mostly up to 76.8 µM. The method in brief: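 We seeded GeneBLAzer HEK293 reporter cells at 3000 per well, allowed 6-6.5 h attachment at 37 C, then co-treated with test compound titrations and 50 nM rosiglitazone overnight (16 h). Inhibition was quantified from 460/530 nm emission ratios.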

Test [6] deals with Vitamin D3 receptor (Homo sapiens) (UniProt P11473). Put plainly: qHTS assay for small molecule antagonists of vitamin D receptor signaling (AID 588541).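 Note: receptor activated by calcitriol during compound treatment; % is set by controls: 0 for no effect and ±100 for the full control effect.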 Particulars: HEK293T VDR-UAS-bla, beta-lactamase ratio, antagonist mode; series mostly up to 76.7 µM. In short, it runs like this: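 VDR-UAS-bla HEK293T cells (2000/well, 2% charcoal-stripped FBS) were treated with titrated compounds plus 1-alpha,25-dihydroxyvitamin D3 (50 nM or 3 nM final) for 16 h at 37 C. CCF4 beta-lactamase fluorescence was read; Hill fits gave IC50.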

The target is the same in test [7]. Put plainly: qHTS assay for small molecule agonists of vitamin D receptor signaling (AID 588543).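 Note: 0% = DMSO basal and 100% = reference agonist control.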 The note with it: HEK293T VDR-UAS-bla, beta-lactamase ratio, 16 h; series mostly up to 76.8 µM. In short, it runs like this:
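Agonist-mode beta-lactamase reporter: HEK293T VDR-UAS-bla cells in charcoal-stripped 2% FBS, compound series 16 h 37 C, CCF4 2 h RT. EC50 from Hill fit, scaled against DMSO and 50 nM calcitriol control.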

Test [8] can be described thus: qHTS assay for small molecule agonists of retinoid X receptor alpha signaling (AID 588544).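 For activation: 0% = DMSO basal wells and 100% = reference agonist.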 The note with it: HEK293T RXRa-UAS-bla, beta-lactamase reporter, 18 h; 530 nm emission.
Test [9] deals with Retinoic acid receptor RXR-alpha (Homo sapiens) (UniProt P19793). The description is as above. The note with it: HEK293T RXRa-UAS-bla, beta-lactamase reporter, 18 h; series mostly up to 76.7 µM.
Test [10] concerns the target Thyroid hormone receptor beta (Homo sapiens) (UniProt P10828). Put plainly: qHTS assay for small molecule agonists of thyroid hormone receptor beta signaling (AID 588545).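 Note: 0% = DMSO only and 100% = 10 nM T3.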 The note with it: TR-UAS-bla GripTite HEK 293, beta-lactamase ratio, agonist mode, 18 h; series mostly up to 76.7 µM. In short, it runs like this:
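Compounds were tested as agonists in TR-UAS-bla-GripTite HEK 293 cells. After 18 hrs at 37 C, CCF4 substrate was added and fluorescence read after 2 hrs at room temperature.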

Test [11] in a line: qHTS assay for small molecule antagonists of retinoid X receptor alpha signaling (AID 588546; active = well fitted inhibition curve with a large enough effect in the signal ratio, with a control signal flat, not every such curve was filed as active; the % refers to the signal ratio;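 note: cells stimulated with 9-cis-retinoic acid as agonist; % is set by controls: 0 for no effect and ±100 for the full control effect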). The note with it: HEK293T RXRa-UAS-bla, beta-lactamase ratio, antagonist mode; measured here: W530 green channel, cytotoxicity proxy. The method in brief: (§1)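 Beta-lactamase reporter inhibition, read as CCF4 fluorescence ratio (ex 405, em 460/530 nm) after 2 h at RT. HEK293T UAS-bla cells, 2500/well, were stimulated with 9-cis-RA at 500 or 100 nM final alongside test compound for 18 h at 37 C.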

In test [12] the target is Retinoic acid receptor RXR-alpha (Homo sapiens) (UniProt P19793). The test is described as above. Particulars: HEK293T RXRa-UAS-bla, beta-lactamase ratio, antagonist mode. In short, it runs like this: as §1
Test [13] is described as follows: qHTS assay for small molecule activators of the nuclear factor-kappa B (NF-kB) signaling pathway (AID 651749; active = well fitted activation curve with a large enough effect in the signal ratio; the % refers to the signal ratio; note: % of control where 0% means no effect). Particulars: NF-kB-bla ME-180 cells, beta-lactamase FRET ratio, 16 h; activation: stronger effect = higher value. In short, it runs like this:
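Screening used 2,000 ME-180 reporter cells per well exposed to pinned compound (23 nL) or DMSO; after 16 hr at 37C, beta-lactamase expression under NF-kB control was assessed through FRET.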

Test [14] is described as follows: qHTS assay for environmental chemicals that activate the Aryl hydrocarbon Receptor (AhR) signaling pathway (AID 651777; active = well fitted curve in the direction sought with a large enough effect; an effect the other way counts as inactive or inconclusive; note: % of control where 0% means no effect; nearly all actives have a fitted effect of over 15% in size). Particulars: 1A2-DRE human hepatoma cells, luciferase, 24 h; activation: stronger effect = higher value. The method in brief:
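Luminescence (One-Glo, 30 min, room temperature) reports AhR-driven luciferase in stably transfected human hepatoma cells bearing DRE and CYP1A2 promoter. Cells (1,200/well) were treated with compound for 24 hr at 37 C in qHTS format.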

Test [15] deals with Peroxisome proliferator-activated receptor alpha (Homo sapiens) (UniProt Q07869). Put plainly: qHTS assay for small molecule agonists of the peroxisome proliferator-activated receptor alpha (PPARalpha) signaling pathway (AID 651778; active = well fitted curve in the direction sought with a large enough effect; an effect the other way counts as inactive or inconclusive; note: % of control where 0% means no effect). Particulars: PathHunter PPARalpha complementation, chemiluminescence, 6 h; max response: stronger effect = higher value. In short, it runs like this: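 Cells plated at 2,000/well and held overnight at 37 C, 5% CO2, then compound added by pin tool for 6 hr; after PathHunter detection reagent and 60 min at room temperature, chemiluminescence from enzyme complementation was read.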

The nature of test [16]: qHTS assay for small molecule agonists of the antioxidant response element (ARE) signaling pathway measured by Nrf2-dependant transcriptional activity - cell viability counter screen (AID 720653; active = well fitted curve in the direction sought with a large enough effect in the repeat runs; an effect the other way counts as inactive or inconclusive; note: % is set by controls: 0 for no effect and ±100 for the full control effect). Particulars: ARE-bla HepG2 viability, CellTiter-Glo ATP luminescence, 16 h; max response: stronger effect = lower value. In short, it runs like this: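 ARE-bla HepG2 cells (2,000/well) rested 5 hrs at 37C/5% CO2, then exposed to compounds in DMSO for 16 hrs. Viability was read in the same wells as intracellular ATP by luminescence, 30 min at room temperature after reagent addition.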

A short description of test [17]: qHTS assay for cell viability of HEK293 cells (AID 743288; active = well fitted curve in the direction sought with a large enough effect; an effect the other way counts as inactive or inconclusive; note: % is set by controls: 0 for no effect and ±100 for the full control effect; nearly all actives have a fitted effect of over 50% in size). The note with it: ATP luminescence (CellTiter-Glo), 18 h; max response: stronger effect = lower value. The method in brief:
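Total intracellular ATP, measured with a luciferase-coupled reagent, indicates the number of viable HEK293 cells. Exposure to test chemicals lasts 18 h at 37 C in 1,536-well format at 2,000 cells/well.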

Test [18] can be described thus: qHTS assay for cell viability of the p53RE-bla HCT-116 cell line (AID 743292; active = well fitted curve in the direction sought with a large enough effect; an effect the other way counts as inactive or inconclusive; note: % is set by controls: 0 for no effect and ±100 for the full control effect; nearly all actives have a fitted effect of over 55% in size). Particulars: p53RE-bla HCT-116 viability, ATP luminescence, 16 h; series mostly up to 95 µM. The method in brief: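 ATP-based luminescent viability (CellTiter-Glo, 30 min RT) after 16 h compound treatment at 37 C of p53RE-bla HCT-116 cells, seeded at 4,000 cells/well and rested 5 h before dosing.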

Test [19] has as its target Nuclear receptor subfamily 1 group I member 2 (Rattus norvegicus) (UniProt Q9R1A7). Put plainly: qHTS assay for small molecule activators of the rat pregnane X receptor (rPXR) signaling pathway (AID 651751; call rule not given here; note: 0% is about no effect). Particulars: rPXR reporter cells, luciferase (One-Glo), 24 h.
A short description of test [20]: qHTS assay for small molecule activators of the human pregnane X receptor (PXR) signaling pathway (AID 720659; call rule not given here; note: 0% is about no effect). The note with it: DPX-2 HepG2 CYP3A4-luciferase, 24 h; series mostly up to 92.3 µM.

Records with an inconclusive call do not appear. Activity calls are given as the source filed them. Unless noted, calls come from the whole dose curve.

Chain of Estrogen receptor (Homo sapiens) (P03372 whole entry, looked up): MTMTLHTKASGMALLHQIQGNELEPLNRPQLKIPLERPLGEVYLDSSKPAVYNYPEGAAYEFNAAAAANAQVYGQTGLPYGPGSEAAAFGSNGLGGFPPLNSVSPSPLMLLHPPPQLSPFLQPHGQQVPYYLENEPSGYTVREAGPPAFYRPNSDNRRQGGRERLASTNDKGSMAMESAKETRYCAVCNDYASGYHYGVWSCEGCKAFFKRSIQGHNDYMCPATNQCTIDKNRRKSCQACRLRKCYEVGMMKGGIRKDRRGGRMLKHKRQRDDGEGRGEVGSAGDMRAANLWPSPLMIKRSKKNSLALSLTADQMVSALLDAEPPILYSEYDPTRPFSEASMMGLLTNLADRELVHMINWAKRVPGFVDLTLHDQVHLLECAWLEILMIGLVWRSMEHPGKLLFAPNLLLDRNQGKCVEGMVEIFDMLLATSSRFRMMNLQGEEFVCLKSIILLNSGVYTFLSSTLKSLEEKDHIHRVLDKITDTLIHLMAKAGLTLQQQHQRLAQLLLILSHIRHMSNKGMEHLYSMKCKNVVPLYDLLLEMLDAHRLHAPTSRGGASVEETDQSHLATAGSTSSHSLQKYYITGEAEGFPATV
Chain of Vitamin D3 receptor (Homo sapiens) (P11473 whole entry, looked up): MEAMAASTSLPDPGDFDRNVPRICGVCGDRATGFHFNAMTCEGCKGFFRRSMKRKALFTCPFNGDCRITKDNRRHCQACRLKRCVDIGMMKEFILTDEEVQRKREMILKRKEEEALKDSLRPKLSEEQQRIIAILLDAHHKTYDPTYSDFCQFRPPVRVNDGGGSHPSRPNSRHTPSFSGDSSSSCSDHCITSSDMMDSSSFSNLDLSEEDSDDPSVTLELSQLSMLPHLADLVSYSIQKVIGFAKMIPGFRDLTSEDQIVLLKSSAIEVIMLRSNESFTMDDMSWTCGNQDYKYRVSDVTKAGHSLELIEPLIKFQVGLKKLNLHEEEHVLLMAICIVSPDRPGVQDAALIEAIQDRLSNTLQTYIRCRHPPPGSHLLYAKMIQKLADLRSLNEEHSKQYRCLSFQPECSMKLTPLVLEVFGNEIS
Chain of Nuclear receptor subfamily 1 group I member 2 (Rattus norvegicus) (Q9R1A7 whole entry, looked up): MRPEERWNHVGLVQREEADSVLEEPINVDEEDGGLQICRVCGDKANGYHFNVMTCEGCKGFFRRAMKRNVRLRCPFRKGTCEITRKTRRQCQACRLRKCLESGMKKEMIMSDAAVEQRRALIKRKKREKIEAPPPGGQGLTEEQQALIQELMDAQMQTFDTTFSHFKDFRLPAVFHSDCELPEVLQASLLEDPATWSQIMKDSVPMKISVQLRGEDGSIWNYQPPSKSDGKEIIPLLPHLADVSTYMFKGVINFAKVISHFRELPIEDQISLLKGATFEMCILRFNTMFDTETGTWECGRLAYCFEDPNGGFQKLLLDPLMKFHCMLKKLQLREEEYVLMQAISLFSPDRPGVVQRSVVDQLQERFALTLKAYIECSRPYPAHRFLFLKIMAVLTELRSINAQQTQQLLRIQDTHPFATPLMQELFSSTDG
Chain of Thyroid hormone receptor beta (Homo sapiens) (P10828 whole entry, looked up): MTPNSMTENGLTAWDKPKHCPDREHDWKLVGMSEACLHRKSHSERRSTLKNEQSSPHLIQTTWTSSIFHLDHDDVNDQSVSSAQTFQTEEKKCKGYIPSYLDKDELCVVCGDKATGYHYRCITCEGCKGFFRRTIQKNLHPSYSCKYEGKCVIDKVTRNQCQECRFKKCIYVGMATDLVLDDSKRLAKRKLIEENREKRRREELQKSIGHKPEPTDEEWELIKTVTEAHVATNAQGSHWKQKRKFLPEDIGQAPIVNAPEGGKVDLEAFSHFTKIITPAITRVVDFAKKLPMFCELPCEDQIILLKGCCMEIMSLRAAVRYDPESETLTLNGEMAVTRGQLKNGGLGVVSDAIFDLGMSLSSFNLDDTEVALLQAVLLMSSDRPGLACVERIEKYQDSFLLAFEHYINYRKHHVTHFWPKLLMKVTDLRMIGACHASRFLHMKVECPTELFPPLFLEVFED
Chain of Retinoic acid receptor RXR-alpha (Homo sapiens) (P19793 whole entry, looked up): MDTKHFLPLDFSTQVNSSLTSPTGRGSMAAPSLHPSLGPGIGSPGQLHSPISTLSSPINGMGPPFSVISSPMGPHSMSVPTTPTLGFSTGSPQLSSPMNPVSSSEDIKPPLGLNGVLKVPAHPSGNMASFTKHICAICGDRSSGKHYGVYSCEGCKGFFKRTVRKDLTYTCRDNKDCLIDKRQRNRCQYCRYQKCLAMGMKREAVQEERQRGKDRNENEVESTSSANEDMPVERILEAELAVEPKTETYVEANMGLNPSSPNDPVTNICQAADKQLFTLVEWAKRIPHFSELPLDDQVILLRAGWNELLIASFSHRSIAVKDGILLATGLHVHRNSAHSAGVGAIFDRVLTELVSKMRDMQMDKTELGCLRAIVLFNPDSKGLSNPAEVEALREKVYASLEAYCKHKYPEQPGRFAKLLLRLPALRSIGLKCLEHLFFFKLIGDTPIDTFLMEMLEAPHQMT
Chain of Peroxisome proliferator-activated receptor gamma (Homo sapiens) (P37231 whole entry, looked up): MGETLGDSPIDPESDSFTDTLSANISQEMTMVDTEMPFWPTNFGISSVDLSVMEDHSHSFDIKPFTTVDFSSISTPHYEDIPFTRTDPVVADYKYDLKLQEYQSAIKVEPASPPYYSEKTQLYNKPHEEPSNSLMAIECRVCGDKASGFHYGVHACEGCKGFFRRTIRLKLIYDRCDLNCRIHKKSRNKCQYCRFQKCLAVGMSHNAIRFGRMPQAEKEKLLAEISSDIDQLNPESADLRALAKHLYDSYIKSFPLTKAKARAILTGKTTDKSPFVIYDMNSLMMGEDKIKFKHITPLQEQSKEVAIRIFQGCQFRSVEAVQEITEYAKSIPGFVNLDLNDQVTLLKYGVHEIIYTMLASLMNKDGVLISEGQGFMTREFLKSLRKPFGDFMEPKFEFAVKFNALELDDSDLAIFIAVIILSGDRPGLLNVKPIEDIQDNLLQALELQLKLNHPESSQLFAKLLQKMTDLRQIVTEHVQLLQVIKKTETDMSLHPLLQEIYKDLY
Chain of Peroxisome proliferator-activated receptor alpha (Homo sapiens) (Q07869 whole entry, looked up): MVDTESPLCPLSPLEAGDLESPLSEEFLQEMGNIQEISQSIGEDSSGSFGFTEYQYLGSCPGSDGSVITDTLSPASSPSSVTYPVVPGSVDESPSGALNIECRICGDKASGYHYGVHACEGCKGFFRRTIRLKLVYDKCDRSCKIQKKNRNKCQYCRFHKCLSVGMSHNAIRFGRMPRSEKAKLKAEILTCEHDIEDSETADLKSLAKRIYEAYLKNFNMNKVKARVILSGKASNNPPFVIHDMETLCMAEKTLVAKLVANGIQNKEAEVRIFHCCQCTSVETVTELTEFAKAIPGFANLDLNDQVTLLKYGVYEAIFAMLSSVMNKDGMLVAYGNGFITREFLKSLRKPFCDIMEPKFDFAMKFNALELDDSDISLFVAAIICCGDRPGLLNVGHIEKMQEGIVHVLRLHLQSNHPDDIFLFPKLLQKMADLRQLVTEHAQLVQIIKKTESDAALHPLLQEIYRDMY

As to `C=C(C)C(=O)OCCCCCCCCCCCCCCCC`, the Potency entry in [1], in test [2], in test [5], in [6], in test [9] and in test [10] was “inactive” in each case. For the same compound, the Potency result in [18] was “inactive”. In addition, the max response in test [3] is -9.92%; in [8], -13%; in [11], -3.04%; in test [12], -1.04% (inactive); in test [15], -2.7% (inactive); in test [16], 0.407% (inactive). The max response in test [17] was -1.34% (inactive); in test [19], 2.75% (inactive). Also, the result in test [4], in test [7] and in test [20] was inactive. Further, the activation is -3.24% (inactive) in test [13] and 0.0765% (inactive) in test [14].

Consider `CCC/C(=N\OCC)C1=C(O)CC(O)(CC(C)S(=O)(=O)CC)CC1=O` (centres undefined), for which the Potency result in test [1], in [2], in test [5], in test [6], in [9] and in [10] was “inactive” in each case. The Potency result in [18] is “inactive”. Besides, the max response in test [3] is 9.67%; in [8] it was -16.2%; in test [11] it was -7.24%; in test [12] it was 3.08% (inactive); in [15] it was -0.0131% (inactive); in test [16], -10.1% (inactive). Moreover, the max response in [17] is -1.14% (inactive); in [19] it was 2.09% (inactive). In addition, the outcome in test [4], in [7] and in [20] was inactive. Besides, the activation in test [13] was -2.79% (inactive); in test [14], 3.19% (inactive).

For `CCCCCCCCCCCCCCN`, the Potency result in test [1], in [2], in test [5], in [6], in test [9] and in [10] was “inactive” in each case. Moreover, the Potency result in test [18] was “inactive”. Moreover, the max response in test [3] was -7.23%; in [8] it was -19.1%; in test [11] it was -5.44%; in [12] it was -5.01% (inactive); in test [15], -1.81% (inactive); in [16] it was 4.41% (inactive). Moreover, the max response was -3.28% (inactive) in [17] and 1.71% (inactive) in test [19]. The result in [4], in test [7] and in [20] was inactive. The figures for the activation in test [13] and in test [14] were -1.74% (inactive) and -0.123% (inactive), respectively.

Take `COC(=O)c1ccccc1S(=O)(=O)NC(=O)Nc1nc(OC(F)F)cc(OC(F)F)n1`: the Potency entry in test [1], in test [2], in [5], in test [6], in [9] and in [10] was “inactive” throughout. The Potency result in test [18] was “inactive”. Moreover, the max response in [3] was -18.5%; in test [8], -18.6%; in test [11], -7.16%; in test [15], -0.141% (inactive); in test [16], 4.57% (inactive); in [17] it was 0.401% (inactive). Further, the max response in test [19] is 1.81% (inactive). The outcome in test [4], in test [7] and in test [20] was inactive. Further, the activation is -2.94% (inactive) in test [13] and -0.662% (inactive) in test [14].
